According to PubChem BioAssay (NCATS):
Inconclusive results are not listed. Calls of active or inactive are those of the source. Unless noted, the call rests on the fitted dose curve; in most records, active means well fitted curve in the direction sought with a large enough effect; inconclusive means small, poorly fitted or top-dose-only effect, or another doubt; inactive means no such curve, though single readings can be large; an effect the other way counts as inactive or inconclusive.

Tests used:
[1] = qHTS for differential inhibitors of proliferation of Plasmodium falciparum line Dd2 (AID 1882); settings: Potency: Plasmodium falciparum Dd2 proliferation inhibition; further: nearly all actives have a fitted effect of over 65% in size; further: potency means the concentration at half of the fitted maximal effect
How it was run: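 RBC culture, 0.3% parasitemia / 2.5% Hct final; cpd added by pin tool in DMSO; 72 h, 37 C, 5% CO2; lysis buffer + SYBR Green I, o/n RT dark; FI 485/535; norm. to artemisinin 0.29 uM and DMSO.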

[2] = qHTS for differential inhibitors of proliferation of Plasmodium falciparum line W2 (AID 1883); settings: Potency: Plasmodium falciparum W2 proliferation inhibition;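 further: parasites grown with compound for 72 h before lysis and staining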; further: potency means the concentration at half of the fitted maximal effect
[3] = qHTS for differential inhibitors of proliferation of Plasmodium falciparum line HB3 (AID 1886); settings: Potency: Plasmodium falciparum HB3 proliferation inhibition;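 further: parasites grown with compound for 72 h before SYBR Green readout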; further: potency means the concentration at half of the fitted maximal effect
[4] = qHTS Assay for Modulators of Human Peripheral Myelin Protein 22 (PMP22) Expression/Activity (AID 1967; active means well fitted curve in the direction sought with a large enough effect in the signal ratio; the % refers to the signal ratio)
How it was run: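 Quantitative HTS in a mouse Schwann cell line expressing dual click beetle luciferases: Pmp22 promoter (green) and control EF-alpha promoter (red). After 24h treatment, corrected green/red signal ratio gave %Activity relative to untreated cells.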

[5] = molecular target: Ferritin light chain (Equus caballus) (UniProt P02791); experiment: qHTS Validation Assay for Identification of Novel General Anesthetics (AID 2323); further: series mostly up to about 77 µM
How it was run: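 Apoferritin from horse spleen (10 uM) was mixed with 1-aminoanthracene at 50% saturation in PBS, then compounds were added. After 10 min at room temperature, fluorescence was read (ex 380 nm, em 535 nm) and normalized to free-probe and complex controls.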

[6] = molecular target: ATP-dependent DNA helicase Q1 (Homo sapiens) (UniProt P46063); experiment: qHTS Validation Assay for Inhibitors of RecQ-Like Dna Helicase 1 (RECQ1) (AID 2353)
How it was run: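 RECQ1T1 50 nM; forked duplex (20 bp + 30-nt ss tails) 200 nM, ATP 2 mM final; pH 8.0, 2 mM MgCl2, 2.5 ug/ml poly(dI-dC); 15 min compound preincubation; discontinuous kinetic read over 2 h at RT.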

[7] = Cytometric Cell-Based qHTS for Inhibitors of the mTORC1 Signaling Pathway in MEF (Tsc2-/-, p53-/-) Cells (AID 2660);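 further: Tsc2 and p53 null MEFs carrying empty vector with compound for 24 h; percent of cells above a phospho-rpS6 to PI ratio cutoff in each well; series mostly up to about 38 µM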
How it was run: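 Percent of cells positive for normalized phospho-S6 staining is reported, with the cutoff set from rapamycin (7.5 nM) versus DMSO wells. Tsc2-/-, p53-/- MEFs received compound for 24 hrs.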

[8] = High Content Imaging Cell-Based qHTS for Inhibitors of the mTORC1 Signaling Pathway in MEF (Tsc2-/-, p53-/-) Cells (AID 2666);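 further: percent of cells scored positive for phospho-rpS6 Ser235/236 immunostaining by imaging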
How it was run: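 Tsc2-/-, p53-/- MEFs (empty-vector stable) grown in DMEM + 10% FBS were exposed to compounds for 24 hrs at 37 degree Celsius, fixed, and stained with Alexa-488 anti-phospho-rpS6 Ser235/236 plus Hoechst. Imaging gave the percentage of positive cells per well.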

[9] = High Content Imaging Cell-Based qHTS for Inhibitors of the mTORC1 Signaling Pathway in MEF Cells (AID 2667); further: potency means the concentration at half of the fitted maximal effect
How it was run: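 Tsc2-/-, p53-/- MEFs stably re-expressing WT Tsc2, grown in DMEM + 10% FBS, were treated with compounds for 24 hrs at 37 degree Celsius, fixed, and stained with Alexa-488 phospho-rpS6 Ser235/236 antibody plus Hoechst; results given as % positive cells.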

[10] = Cytometry Cell-Based qHTS for Inhibitors of the mTORC1 Signaling Pathway in MEF cells (AID 2668);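 further: Tsc2-/- p53-/- mouse embryonic fibroblasts stably re-expressing wild-type Tsc2; percent cells positive for phospho-rpS6 Ser235/236 relative to propidium iodide stain; series mostly up to about 38 µM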
How it was run: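 Pathway inhibition in WT Tsc2-rescued Tsc2-/-, p53-/- MEFs is measured as the Alexa-488 phospho-rpS6 to propidium iodide intensity ratio after 24 hrs of compound at 37 degree Celsius. PI-stained cell number gives viability.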

[11] = Validation screen for inhibitors of Lassa infection (AID 463096; calls by dose curve; further: potency means the concentration at half of the fitted maximal effect)
[12] = Validation screen for small molecules that induce DNA re-replication in MCF 10A normal breast cells (AID 463097); further: nearly all actives have a fitted effect of over 60% in size
How it was run: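 DNA re-replication was detected as a rise in nuclei with elevated Hoechst fluorescence after a 48 hr compound exposure of MCF 10A cells at 37 C.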

[13] = molecular target: Ubiquitin carboxyl-terminal hydrolase 2 (Homo sapiens) (UniProt O75604); experiment: qHTS Validation Assay for Inhibitors of Ubiquitin-specific Protease USP2a Using CHOP2 as the Reporter (AID 463106)
How it was run: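 Readout was coupled fluorescence (Ex 485/Em 531 nm), read 60 min after adding 25 nM final Ub-CHOP2 and 25 nM reporter substrate. Beforehand, 10 nM final USP2 core had 30 min at RT with compound in pH 8.0 buffer. Curves were fitted after normalization to NEM and flagged for artifacts using time-zero reads.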

[14] = molecular target: DNA polymerase III PolC-type (Bacillus subtilis (strain 168)) (UniProt P13267); experiment: qHTS Validation Assay for the Inhibitors of DNA Replication in Gram-Positive Bacteria (AID 485295);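 further: reconstituted holoenzyme with PolC plus beta clamp SSB and primase; PicoGreen fluorescence of double-stranded DNA made on primed circular M13 template; series mostly up to about 57 µM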
How it was run: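 Primed replication of single-stranded M13Gori by a four-protein B. subtilis holoenzyme is measured at room temperature. Double-stranded product is quantified by PicoGreen fluorescence after an EDTA stop; inhibition is scaled between DMSO and EDTA controls.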

[15] = molecular target: Tumor susceptibility gene 101 protein (Homo sapiens) (UniProt Q99816); experiment: qHTS Validation Assay for Iinhibitors of HIV-1 Budding by Blocking the Interaction of PTAP/TSG101 (AID 485342; calls by dose curve)
How it was run: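 Fluorescence anisotropy measured PTAP-Tsg101 interaction. Final concentrations were 10 uM protein domain and 50 nM labeled peptide, equilibrated 20 min at room temperature.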

[16] = qHTS Validation Assay to Find Inhibitors of Chronic Active B-Cell Receptor Signaling (AID 485345; active means well fitted curve in the direction sought with a large enough effect in the main read-out, with a control signal flat, not every such curve was filed as active)
How it was run: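 Read-out: ratio of filter-corrected green (IkappaBalpha fusion) to red (native) luciferase signal in doxycycline-induced TMD8 cells after 4 h at 37C. Titration spanned 46 uM–3 nM; Data were normalised to basal cells and 10 uM MG-132 wells.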

[17] = molecular target: Beta-2 adrenergic receptor (Homo sapiens) (UniProt P07550); experiment: qHTS validation assay of beta-arrestin-biased ligands of beta2-adrenergic receptor (AID 485366)
How it was run: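 Screening used a titration range of up to 46 microM in a beta-arrestin recruitment Tango luciferase assay. Cells in 1% FBS medium were treated 18 hr at 37 degrees C, and luminescence was normalized to %Activity.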

[18] = Quantitative high throughput screen for delayed death inhibitors of the malarial parasite plastid, 96 hour incubation (AID 488745); further: nearly all actives have a fitted effect of over 70% in size; further: potency means the concentration at half of the fitted maximal effect
How it was run: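 Luciferase-expressing P. falciparum, infected RBCs 2% Hct/0.1% parasitemia (final); 96 h cpd exposure, 37 C, 5% CO2; RPMI 1640 + 0.5% Albumax, bicarbonate, gentamycin. Readout: luminescence loss = growth inhibition.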

[19] = molecular target: RecQ-like DNA helicase BLM (Homo sapiens) (UniProt P54132); experiment: qHTS Validation Assay for Inhibitors of Bloom's syndrome helicase (BLM) (AID 2364)
How it was run: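 Forked 20-bp duplex substrate (200 nM, TAMRA/BHQ-2) plus 2 mM ATP added after 15 min compound preincubation with 50 nM enzyme, pH 8.0, poly(dI-dC) 2.5 ug/ml. Strand separation followed by fluorescence (525/598 nm) over 2 h, normalized to enzyme-free and DMSO controls.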

Measured: Potency

Sequence of Beta-2 adrenergic receptor (Homo sapiens) (P07550 whole entry, looked up): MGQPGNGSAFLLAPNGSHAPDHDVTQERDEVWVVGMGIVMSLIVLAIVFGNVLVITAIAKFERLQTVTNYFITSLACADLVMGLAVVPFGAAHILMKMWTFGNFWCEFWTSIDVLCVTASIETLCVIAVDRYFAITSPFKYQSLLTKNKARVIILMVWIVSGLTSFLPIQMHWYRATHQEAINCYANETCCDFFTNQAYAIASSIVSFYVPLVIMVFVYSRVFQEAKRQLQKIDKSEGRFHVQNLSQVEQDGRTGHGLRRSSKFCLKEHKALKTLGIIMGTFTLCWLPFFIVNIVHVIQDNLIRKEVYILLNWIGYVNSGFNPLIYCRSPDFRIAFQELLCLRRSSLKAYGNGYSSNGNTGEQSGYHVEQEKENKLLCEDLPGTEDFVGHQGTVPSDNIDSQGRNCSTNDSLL
Sequence of DNA polymerase III PolC-type (Bacillus subtilis (strain 168)) (P13267 whole entry, looked up): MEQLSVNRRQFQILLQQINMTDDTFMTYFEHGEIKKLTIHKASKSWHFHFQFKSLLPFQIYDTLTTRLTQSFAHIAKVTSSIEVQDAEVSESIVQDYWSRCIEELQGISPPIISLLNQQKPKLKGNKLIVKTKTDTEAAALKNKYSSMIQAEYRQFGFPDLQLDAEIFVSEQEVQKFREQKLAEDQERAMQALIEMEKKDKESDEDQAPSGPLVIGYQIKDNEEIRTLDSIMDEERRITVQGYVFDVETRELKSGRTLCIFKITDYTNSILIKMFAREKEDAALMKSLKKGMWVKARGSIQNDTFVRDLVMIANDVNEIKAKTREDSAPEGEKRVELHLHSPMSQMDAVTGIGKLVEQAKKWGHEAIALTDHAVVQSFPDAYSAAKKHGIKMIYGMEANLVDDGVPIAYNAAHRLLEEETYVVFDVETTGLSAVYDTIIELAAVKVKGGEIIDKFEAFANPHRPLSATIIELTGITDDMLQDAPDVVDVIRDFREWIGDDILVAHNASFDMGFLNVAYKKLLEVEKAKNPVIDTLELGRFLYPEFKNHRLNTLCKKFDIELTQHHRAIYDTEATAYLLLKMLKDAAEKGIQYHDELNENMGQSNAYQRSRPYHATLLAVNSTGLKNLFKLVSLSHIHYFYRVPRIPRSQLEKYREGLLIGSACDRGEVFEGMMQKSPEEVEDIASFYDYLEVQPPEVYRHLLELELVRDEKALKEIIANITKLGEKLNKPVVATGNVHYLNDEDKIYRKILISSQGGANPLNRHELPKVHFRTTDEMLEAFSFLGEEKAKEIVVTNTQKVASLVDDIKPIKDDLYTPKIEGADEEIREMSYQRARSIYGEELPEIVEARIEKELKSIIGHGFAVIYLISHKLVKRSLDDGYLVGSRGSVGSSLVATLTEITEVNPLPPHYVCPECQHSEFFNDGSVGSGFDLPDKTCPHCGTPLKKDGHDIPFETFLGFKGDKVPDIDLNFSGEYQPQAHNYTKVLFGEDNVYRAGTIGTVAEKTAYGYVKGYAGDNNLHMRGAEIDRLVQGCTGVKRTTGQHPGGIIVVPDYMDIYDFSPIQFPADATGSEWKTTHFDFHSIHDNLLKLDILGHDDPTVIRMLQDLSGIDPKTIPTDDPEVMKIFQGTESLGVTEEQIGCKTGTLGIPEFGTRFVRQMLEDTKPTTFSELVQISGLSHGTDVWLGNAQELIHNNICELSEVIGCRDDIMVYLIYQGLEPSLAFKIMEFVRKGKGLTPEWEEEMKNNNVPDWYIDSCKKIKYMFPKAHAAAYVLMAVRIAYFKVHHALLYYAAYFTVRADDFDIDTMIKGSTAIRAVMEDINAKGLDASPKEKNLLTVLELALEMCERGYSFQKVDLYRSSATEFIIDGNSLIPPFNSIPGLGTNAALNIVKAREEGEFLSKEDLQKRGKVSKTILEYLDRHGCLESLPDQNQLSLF
Sequence of Ferritin light chain (Equus caballus) (P02791 2-175 limits assumed): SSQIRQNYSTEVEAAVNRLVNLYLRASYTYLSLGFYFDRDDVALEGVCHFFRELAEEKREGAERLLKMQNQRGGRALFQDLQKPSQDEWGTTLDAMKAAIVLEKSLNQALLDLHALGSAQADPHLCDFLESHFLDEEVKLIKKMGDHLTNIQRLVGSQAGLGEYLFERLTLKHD
Sequence of Ubiquitin carboxyl-terminal hydrolase 2 (Homo sapiens) (O75604 whole entry, looked up): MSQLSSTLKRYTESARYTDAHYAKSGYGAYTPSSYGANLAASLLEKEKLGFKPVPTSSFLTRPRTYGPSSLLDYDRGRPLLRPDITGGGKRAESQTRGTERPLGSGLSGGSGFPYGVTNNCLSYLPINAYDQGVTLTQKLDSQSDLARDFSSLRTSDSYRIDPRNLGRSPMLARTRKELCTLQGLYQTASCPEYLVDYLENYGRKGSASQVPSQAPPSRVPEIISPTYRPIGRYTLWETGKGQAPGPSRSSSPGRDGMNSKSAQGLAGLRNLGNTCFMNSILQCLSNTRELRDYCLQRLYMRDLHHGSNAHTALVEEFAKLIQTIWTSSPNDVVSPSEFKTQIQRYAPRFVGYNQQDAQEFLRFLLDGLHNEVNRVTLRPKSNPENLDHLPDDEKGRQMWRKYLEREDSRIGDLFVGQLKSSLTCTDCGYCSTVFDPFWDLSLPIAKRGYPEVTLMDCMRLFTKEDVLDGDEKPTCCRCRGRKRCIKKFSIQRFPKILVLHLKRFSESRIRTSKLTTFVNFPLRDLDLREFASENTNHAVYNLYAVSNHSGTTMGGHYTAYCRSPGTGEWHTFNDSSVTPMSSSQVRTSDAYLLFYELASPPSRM
Sequence of Tumor susceptibility gene 101 protein (Homo sapiens) (Q99816 whole entry, looked up, the tested form may be a part): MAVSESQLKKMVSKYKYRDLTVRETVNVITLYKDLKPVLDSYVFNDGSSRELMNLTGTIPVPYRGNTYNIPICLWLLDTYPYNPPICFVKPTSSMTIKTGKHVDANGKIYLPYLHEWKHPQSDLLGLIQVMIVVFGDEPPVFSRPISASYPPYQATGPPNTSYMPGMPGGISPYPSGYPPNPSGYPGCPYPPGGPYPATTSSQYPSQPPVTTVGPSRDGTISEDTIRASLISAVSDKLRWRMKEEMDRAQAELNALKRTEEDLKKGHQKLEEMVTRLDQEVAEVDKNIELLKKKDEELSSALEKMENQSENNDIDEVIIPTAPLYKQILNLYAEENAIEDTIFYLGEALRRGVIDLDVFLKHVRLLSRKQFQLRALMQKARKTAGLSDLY
Sequence of ATP-dependent DNA helicase Q1 (Homo sapiens) (P46063 whole entry, looked up): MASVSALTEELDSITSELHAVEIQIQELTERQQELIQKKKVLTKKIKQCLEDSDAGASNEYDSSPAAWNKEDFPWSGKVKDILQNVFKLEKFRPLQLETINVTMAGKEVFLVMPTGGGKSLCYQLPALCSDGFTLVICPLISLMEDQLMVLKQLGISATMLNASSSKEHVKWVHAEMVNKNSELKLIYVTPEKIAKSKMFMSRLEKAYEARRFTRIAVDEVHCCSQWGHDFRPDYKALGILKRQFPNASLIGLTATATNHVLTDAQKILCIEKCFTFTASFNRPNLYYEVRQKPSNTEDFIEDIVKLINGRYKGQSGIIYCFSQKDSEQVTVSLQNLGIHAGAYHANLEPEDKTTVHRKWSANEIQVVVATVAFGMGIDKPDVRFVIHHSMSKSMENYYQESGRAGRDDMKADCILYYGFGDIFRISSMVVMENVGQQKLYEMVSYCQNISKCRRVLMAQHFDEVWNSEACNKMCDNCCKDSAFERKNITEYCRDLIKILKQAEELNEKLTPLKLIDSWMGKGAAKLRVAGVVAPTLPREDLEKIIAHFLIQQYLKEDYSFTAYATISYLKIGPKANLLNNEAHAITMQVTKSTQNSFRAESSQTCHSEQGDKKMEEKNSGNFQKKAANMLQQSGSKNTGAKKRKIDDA

O=C1CCCN1CC#CCN1CCCC1
not listed: [19]
inactive: all other assays above

CNCCc1c[nH]c2ccc(O)cc12
not listed: [18] | [19]
inactive: all other assays above

c1ccc(CCCN2CCN(CCOC(c3ccccc3)c3ccccc3)CC2)cc1
inactive: [6] | [7] | [8] | [13] | [14] | [15] | [16] | [17]
active: [1] 8.91 µM | [2] 3.16 µM | [3] 7.94 µM | [18] 2.08 µM

NC(N)=NOCCC(N)C(=O)O (configuration not stated)
not listed: [19]
inactive: all other assays above

O=C(O)Cc1cnc[nH]1
not listed: [4] | [19]
inactive: all other assays above

O=C(O)[C@@H]1CCN1
not listed: [19]
inactive: all other assays above

Cn1cnc(CCN)c1
not listed: [10]
inactive: all other assays above

O=C(Cc1ccc(Cl)c(Cl)c1)N1CCCCC1CN1CCCC1 (configuration not stated)
active: [1] 7.94 µM | [2] 2 µM
not listed: [3] | [4] | [18] | [19]
inactive: all other assays above

CC[C@@]1(O)C(=O)OCc2c1cc1n(c2=O)Cc2cc3ccccc3nc2-1
inactive: [6] | [7] | [8] | [13] | [14] | [15] | [17]
active: [1] 1 µM | [2] 0.794 µM | [3] 0.794 µM | [9] 0.104 µM | [18] 1.47 µM

NCc1cc(=O)[nH]o1
inactive: all assays above

CC(=O)[C@H]1CCC2C3CC[C@H]4C[C@H](O)CC[C@]4(C)C3CC[C@@]21C (some centres not stated)
active: [2] 10 µM
not listed: [3] | [4] | [12] | [19]
inactive: all other assays above

S=C(NC1CCCCC1)N1CCC(c2cnc[nH]2)CC1
active: [2] 11.2 µM
not listed: [3] | [19]
inactive: all other assays above

C[N+]1(C)C2CCC1CC(OC(=O)C(CO)c1ccccc1)C2 (configuration not stated)
inactive: all assays above

CC1=NN=C(c2ccc(N)cc2)c2cc3c(cc2C1)OCO3
active: [2] 8.91 µM
not listed: [3] | [4]
inactive: all other assays above

CCCN1CCO[C@@H]2c3cc(O)ccc3OC[C@H]21
inactive: all assays above

C[N+](C)(C)CC(=O)O
inactive: [1] | [2] | [3] | [4] | [5] | [6] | [19] | [11] | [12]

NC1CCc2cc(O)c(O)cc2C1 (configuration not stated)
active: [2] 14.1 µM
not listed: [3] | [13] | [19]
inactive: all other assays above

Cc1nccc2c1[nH]c1ccccc12
active: [2] 10 µM | [3] 11.2 µM
not listed: [4] | [5] | [16]
inactive: all other assays above

NC(CP(=O)(O)O)C(=O)O (configuration not stated)
not listed: [4] | [19]
inactive: all other assays above

Cc1nc(-c2ccc(-c3ccc(C(=O)N4CCc5cc6c(cc54)C4(CCN(C)CC4)CO6)cc3)c(C)c2)no1
inactive: [19]
active: [1] 8.91 µM | [2] 10 µM | [3] 11.2 µM | [11] 10 µM

C#CCOC(=O)C1=CCCN(C)C1
active: [2] 15.8 µM
not listed: [3] | [4]
inactive: all other assays above

C[C@@H]1O[C@H](C[N+](C)(C)C)C[C@H]1O
inactive: all assays above

NC(=NCCC[C@H](N)C(=O)O)N[N+](=O)[O-]
not listed: [4] | [18] | [19]
inactive: all other assays above

NCCc1c[nH]c2ccc(O)cc12
inactive: all assays above

NC(=O)CN1CC(O)CC1=O (configuration not stated)
active: [3] 2.82 µM
not listed: [19]
inactive: all other assays above

O=C(O)CC[N+](=O)[O-]
not listed: [19]
inactive: all other assays above

CN1C2CCC1CC(OC(=O)c1cc(Cl)cc(Cl)c1)C2 (configuration not stated)
active: [2] 8.91 µM
not listed: [3] | [4] | [10] | [12] | [16] | [18]
inactive: all other assays above

CS(=N)(=O)CC[C@H](N)C(=O)O (some centres not stated)
not listed: [4]
inactive: all other assays above
